Measurements published in PubChem BioAssay (NCATS).
Inconclusive results are not listed. Activity calls are given as the source filed them. Calls come from the whole dose curve; as a rule, active = well fitted inhibition curve with a large enough effect; inconclusive = small, poorly fitted or top-dose-only effect; inactive = flat fitted curve, though single readings scatter.

The molecules below were run against Calcium and integrin-binding protein 1 (Homo sapiens) (UniProt Q99828) (assay: Primary qHTS for Identification of Calcium Integrin Binding Protein 1 (CIB1) Competitor (AID 1508620;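 note: GST tagged CIB1 binding a fluorescein labelled alphaIIb integrin peptide tracer; top concentration of the series differs between compounds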)). Conditions: CIB1-GST / FITC-alphaIIb peptide fluorescence polarization; series mostly up to 114 µM; activity change, negative = inhibition: at the top concentration.
How it was run: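 Fluorescence polarization competition: CIB1-GST (1 uM final) preincubated with compound 15 min at room temperature, then FITC-labeled alphaIIb peptide (100 nM final) added for another 15 min. Polarization read at Ex 480/Em 540.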
% is set by controls: 0 for no effect and ±100 for the full control effect.

Calcium and integrin-binding protein 1 (Homo sapiens), sequence (Q99828 whole entry, looked up): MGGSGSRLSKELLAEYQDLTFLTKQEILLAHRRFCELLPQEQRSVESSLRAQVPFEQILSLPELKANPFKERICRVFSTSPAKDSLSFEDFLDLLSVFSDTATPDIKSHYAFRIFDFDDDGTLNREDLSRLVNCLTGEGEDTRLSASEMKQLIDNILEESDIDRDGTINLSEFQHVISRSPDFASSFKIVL

Row | Structure (SMILES) | activity change, negative = inhibition
1 | CCN(Cc1cccnc1)C(=O)CN(c1ccc(OC)nc1)S(=O)(=O)c1ccccc1C | 1.71% (inactive)
2 | OCc1ccc(O[C@@H]2O[C@H](CO)[C@@H](O)[C@H](O)[C@H]2O)cc1 | -4.49% (inactive)
3 | OC[C@H]1O[C@@H](Oc2ccccc2)[C@H](O)[C@@H](O)[C@@H]1O | -3.81% (inactive)
4 | CSc1ccc(C(=O)N[C@@H]2CCCC[C@@H]2NC(=O)CNC(=O)c2cc(C(F)(F)F)ccc2NC(=O)NC(C)C)cc1 | 3.84% (inactive)
5 | CO[C@H]1C[C@@H]2CC[C@@H](C)[C@@](O)(O2)C(=O)C(=O)N2CCCC[C@H]2C(=O)O[C@H]([C@H](C)C[C@H]2CC[C@@H](OP(C)(C)=O)[C@H](OC)C2)CC(=O)[C@H](C)/C=C(\C)[C@@H](O)[C@@H](OC)C(=O)[C@H](C)C[C@H](C)/C=C/C=C/C=C/1C | -5.59% [at 57.7 µM] (inactive)
6 | CC[C@@](C)(Nc1ccnc(-c2c[nH]c3ncccc23)n1)C(=O)NCC(F)(F)F | -7.97% (inactive)
7 | CC(=O)CC1CCC(C(C)C(=O)OCC(O)CO)O1 (centres undefined) | -5.53% (inactive)
8 | CC(=O)O[C@@H]1[C@@H](O)[C@H](C)O[C@@H](O[C@H]2[C@@H]3C=CO[C@@H](O[C@@H]4O[C@H](CO)[C@@H](O)[C@H](O)[C@H]4O)[C@@H]3[C@@]3(CO)O[C@@H]23)[C@@H]1OC(=O)/C=C/c1ccccc1 | 3.47% [at 30.2 µM] (inactive)
9 | Cc1noc(=O)c2ccc(NC(=O)C(O)(CC(C)(C)c3cccc4c3OCC4)C(F)(F)F)cc12 (centres undefined) | -2.28% (inactive)
10 | CNS(=O)(=O)c1ccccc1Nc1nc(Nc2ccc(N3CCN(C)CC3)cc2OC)ncc1Cl | -13.6% (inactive)
11 | N#Cc1ccc(-c2cnc3[nH]cc(NC(=O)c4cccnc4)c3c2)cc1 | -8.36% (inactive)
12 | COc1cc(O)c2c(c1)C1=CC(O)C(O)CC1(C)OC2=O (centres undefined) | -0.489% (inactive)
13 | CCOCc1cc(OC)c(-c2ccc(C[C@H](NC(=O)c3c(F)cccc3F)C(=O)O)cc2)c(OC)c1 | 1.37% (inactive)
14 | CC1=C(C)C(=O)OC(C(C)C2CCC3C4C5OC5C5(O)CC(OC6OC(CO)C(OC7OC(C)C(O)C(O)C7O)C(O)C6O)CC(O)C5(C)C4CCC23C)C1 (centres undefined) | 2.73% [at 30.2 µM] (inactive)
15 | C[C@H](CCC(=O)O)[C@H]1CC[C@H]2[C@@H]3C[C@H](O)[C@@H]4C[C@H](O)CC[C@]4(C)[C@H]3CC[C@]12C | 0.928% (inactive)
16 | C[C@@H]1O[C@@H](O[C@H]2[C@H](O[C@H]3CC[C@@]4(C)C(CC[C@]5(C)C4CC=C4[C@@H]6CC(C)(C)CC[C@]6(C(=O)O[C@@H]6OC[C@H](O)[C@H](O)[C@H]6O[C@@H]6O[C@@H](C)[C@H](O[C@@H]7O[C@H](CO)[C@@H](O)[C@H](O)[C@H]7O)[C@H](O)[C@H]6O)[C@H](O)C[C@]45C)C3(C)C)O[C@H](CO)[C@@H](O[C@@H]3OC[C@@H](O)[C@H](O)[C@H]3O)[C@@H]2O)[C@H](O)[C@H](O)[C@H]1O (some centres undefined) | -1.57% [at 12.4 µM] (inactive)
17 | COC(=O)c1cc(OC)c(O[C@@H]2O[C@@H](C)[C@H](O)[C@@H](O)[C@H]2O)c(OC)c1 | 2.59% [at 57.7 µM] (inactive)
18 | C[C@@H]1CCC2C(C)(C)[C@H](O)CC[C@]2(C)[C@@]12Cc1c(O)cc3c(c1O2)CN([C@@H](CCC(=O)O)C(=O)O)C3=O (some centres undefined) | -3.32% [at 57.7 µM] (inactive)
19 | OC/C=C/c1ccc(O[C@@H]2O[C@H](CO)[C@@H](O)[C@H](O)[C@H]2O)cc1 | 5.47% [at 57.7 µM] (inactive)
20 | CC1(O)CCCC2(C)C1CCC13CC(CO)C(CCC12)C3 (centres undefined) | 1.03% (inactive)
21 | COC1/C=C/C(C)(O)C(SCC(N)C(=O)O)CC(=O)OC(C)C(C)CC/C=C/1C (centres undefined) | -5.29% [at 57.7 µM] (inactive)
22 | COc1ccc(N2CCOCC2)c2sc(NC(=O)N3CCC(C)(O)CC3)nc12 | -5.25% (inactive)
23 | CC1(O)CC(O)C2(O)C=COC(O[C@@H]3O[C@H](CO)[C@@H](O)[C@H](O)[C@H]3O)C12 (some centres undefined) | -2.64% [at 57.7 µM] (inactive)
24 | CC1(C)CC[C@]2(C(=O)O[C@@H]3O[C@H](CO[C@@H]4O[C@H](CO)[C@@H](O)[C@H](O)[C@H]4O[C@@H]4O[C@H](CO)[C@H](O)[C@H](O)[C@H]4O)[C@@H](O)[C@H](O[C@@H]4O[C@H](CO)[C@@H](O)[C@H](O)[C@H]4O)[C@H]3O)CC[C@]3(C)C(=CCC4[C@@]5(C)CC[C@H](O[C@@H]6OC[C@@H](O)[C@H](O)[C@H]6O)[C@@](C)(C(=O)O)C5CC[C@]43C)[C@@H]2C1 (some centres undefined) | 0.475% [at 12.4 µM] (inactive)
25 | CC(=O)O[C@@H]1[C@@H](OC(=O)/C=C/c2ccccc2)[C@@H](OC(C)=O)[C@H](O[C@H]2[C@@H]3C=CO[C@@H](O[C@@H]4O[C@H](CO)[C@@H](O)[C@H](O)[C@H]4O)[C@@H]3[C@@]3(CO)O[C@@H]23)O[C@H]1C | -2.72% [at 30.2 µM] (inactive)
26 | CCOc1cc(CC(=O)NC(CC(C)C)c2ccccc2N2CCCCC2)ccc1C(=O)O (centres undefined) | 2.52% (inactive)
27 | NCc1c[nH]c(=S)n1[C@@H]1CCc2c(F)cc(F)cc2C1 | -4.86% (inactive)
28 | COC(=O)CCSCc1ccc(-c2onc(C)c2NC(=O)OC(C)c2ccccc2Cl)cc1 (centres undefined) | 1.95% (inactive)
29 | C/C=C/c1ccc(O[C@@H]2O[C@H](CO)[C@@H](O)[C@H](O)[C@H]2O)c(OC)c1 | 2.3% [at 57.7 µM] (inactive)
